# Laboratory results: the supplement of paper PMC3656093
# ± gives the standard deviation of the averaged measurements. The full ranking holds about 1,900 compounds; the median of “CD40L-induced NF-kB luciferase activity, plate-corrected, relative to DMSO (0) and IKK inhibitor VII (-100) controls” is about 0.032, and the lowest 2% start at about -26. What follows is part of a selection rich in the lowest values, with near analogues and random picks from the rest.
# Tested on: BL2-NFkB-Luc
# Assay: CD40L-induced NF-kB luciferase activity, plate-corrected, relative to DMSO (0) and IKK inhibitor VII (-100) controls (% normalized activity); higher = more NF-kB reporter activity (less inhibition)
# Details: 9.4 µM; stimulus: tCD40L 64 ng/ml; 4.5 h
# Method: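 BL2 B cells with a stable NF-kB response-element luciferase reporter (BL2-NFkB-Luc), 384-well. Cells were pre-incubated with compound at 9.4 uM for 1 h at 37 C, then stimulated with 64 ng/ml trimerized CD40L for 4.5 h; luciferase was read with Steady-Glo. Signal was normalised per plate in Genedata (median DMSO neutral control = 0, median IKK inhibitor VII at 50 uM = -100) with Assay Median plate-pattern correction; duplicate plates.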
row,SMILES,CD40L-induced NF-kB luciferase activity
1,O=C1C=CC(=O)C(C2=C3C(=O)N(CCc4ccccc4)CC(=O)N3CCC2)=C1,-42.7 ± 2.4
2,COc1ccc(CCCC(=O)O)c(C)c1,1.85 ± 1.2
3,O=C(Nc1ccc(Oc2c(F)c(F)c(F)c(F)c2F)cc1)OC1CCN2Cc3ccccc3N=C12 (configuration not stated),-15.2 ± 2.6
4,CC(C(=O)O)c1ccc(-c2ccccc2)c(F)c1 (configuration not stated),2.04 ± 0.53
5,Cc1ccc(OCc2nc(-c3cccnc3)no2)cc1C,34.5 ± 7.5
6,COc1cc2oc(-c3ccc(O)cc3)cc(=O)c2c(OC)c1O,2.41 ± 4.4
7,Fc1ccc(-c2cc(-c3ccccc3)nc(-n3cccn3)n2)cc1,-4.51 ± 1.4
8,COc1ccc(/C=C/C(=O)NC(=S)NN2CCCCC2c2cccnc2)cc1 (configuration not stated),1.59 ± 3.4
9,COc1ccc2c3c([nH]c2c1)C1(NCC3)C(=O)Nc2ccccc21 (configuration not stated),5.33 ± 6.5
10,O=S(=O)(NCCCCCNS(=O)(=O)c1ccccc1)c1ccccc1,-7.09 ± 9.8
11,Cc1cccc(N2C(=O)C3C(c4ccccc4)OC4(C(=O)c5ccccc5C4=O)C3C2=O)c1 (configuration not stated),-0.286 ± 0.72
12,c1ccc2c(c1)CCOC2CNCCCN1CCCCC1 (configuration not stated),-0.411 ± 1.1
13,C[C@H]1C[C@H]2[C@@H]3CCC4=CC(=O)C=C[C@]4(C)[C@@]3(Cl)[C@@H](O)C[C@]2(C)[C@@]1(O)C(=O)CO,-25.6 ± 2.2
14,Cc1cccc(Nc2ncccc2C(=O)O)c1C,-3.873 ± 0.016
15,COc1ccc(-c2cc(=Nc3ccc(C)cc3)c3ccccc3o2)cc1,2.07 ± 3
16,CC[C@]1(O)C[C@@H]2CN(CCc3c([nH]c4ccccc34)[C@@](C(=O)OC)(c3cc4c(cc3OC)N(C=O)[C@H]3[C@@](O)(C(=O)OC)[C@H](OC(C)=O)[C@]5(CC)C=CCN6CC[C@]43[C@@H]65)C2)C1,-50.4 ± 4.8
17,COc1cccc(CN2CCN(C(=O)c3ccc(-c4ccccc4)cc3)CC2)c1,-7.33 ± 1.1
18,COc1ccc2[nH]c(=O)c3c(c2c1)OC(C)(C)C=C3,-32.8 ± 0.38
19,CCOc1ccc(C(NC(C)=O)c2ccc(OC)c(OC)c2)cc1 (configuration not stated),4.36 ± 0.088
20,O=C(O)CCSc1nc2ccccc2s1,-42.3 ± 0.52
21,COC(=O)CCC(=O)CN,-0.0616 ± 1.1

row,SMILES,CD40L-induced NF-kB luciferase activity
1,CCn1c(/C=C/c2ccccc2)nc2ccccc2c1=O,4.25 ± 3.8
2,O=C(NN=Cc1ccc([N+](=O)[O-])o1)c1ccc(O)cc1,-1.71 ± 0.97
3,O=C(c1cc2cc(Br)ccc2o1)N1CCCC1,38.77 ± 0.2
4,O=C(CCCN1C(=O)/C(=C\c2cccs2)SC1=S)Nc1ccccn1,-2.54 ± 1.1
5,CC(C(=O)O)c1ccc(N2Cc3ccccc3C2=O)cc1 (configuration not stated),-43.6 ± 2.8
6,COC(=O)c1ccc(COc2ccc3c(C)c(C)c(=O)oc3c2C)o1,-0.554 ± 5
7,CC1/C(=C\c2ccc(Cl)cc2)C(=O)C2CC1C2(C)C (configuration not stated),3.76 ± 2.7
8,COc1ccccc1C1C(C#N)=C(N)Oc2c1oc(CO)cc2=O (configuration not stated),-1.31 ± 0.27
9,COc1ccc(/C=C/C(=O)Nc2ccccc2C(=O)O)cc1OC,-57.1 ± 1.6
10,COc1cc(C(=O)NCCc2c[nH]c3ccccc23)ccc1OCc1c(C)noc1C,2.18 ± 3.7
11,O=C(O)c1ccc(C(=O)C(=O)c2ccccc2)cc1,-6.47 ± 15
12,COC(=O)c1ccc(NC(=O)C23CCC(C)(C(=O)O2)C3(C)C)cc1 (configuration not stated),-0.16 ± 13
13,COc1cc(C(=O)OCCn2c(=O)c3c(ncn3CCN(C)C)n(C)c2=O)cc(OC)c1OC,-3 ± 1.3
14,COc1ccc(C2C(=O)c3ccccc3C2=O)cc1,0.868 ± 0.29
15,CC1CCCC(C)N1NC(=O)c1ccc(Cl)c(S(N)(=O)=O)c1 (configuration not stated),4.34 ± 1.3
16,N#C/C(=C/c1ccccc1)C(=O)NCc1ccccc1,-1.8 ± 1.4
17,COc1ccccc1N1C(=O)C2CC(C)=C(C)CC2C1=O (configuration not stated),-4.81 ± 2.4
18,CN(C)CCOc1ccccc1Cc1ccccc1,0.196 ± 5
19,COc1cc(C=NCC2OCCc3ccccc32)cc(OC)c1 (configuration not stated),-1.7 ± 1.9
20,CCNC(=O)c1c(N)sc2c1CCCCC2,2.16 ± 2.4
21,COc1ccc2[nH]c(=O)c(CN(C(=O)c3ccco3)C(C)C)cc2c1,0.241 ± 0.71
